p53null 32C kill = p53 null cell cytotoxicity, permissive temperature; H1299-neo p53 null cells, ATP luminescence, 24 h, 32C; Potency, µM (doses to about 46.1 µM), most hits filed as cytotoxic; 55,000 tested, 0.62% active; also: nearly all actives have a fitted effect of over 55% in size
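ATP-content luminescence in p53-null H1299-neo cells after 24 h compound exposure (up to 46 uM) at 32C permissive temperature; 0% and 100% killing set by DMSO and 100 uM tamoxifen; Hill-equation AC50.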
HTT-AS promoter = HTT-AS promoter activation; HEK293 HTT-AS promoter firefly luciferase reporter, 24 h; response scale: percent change from vehicle, -100% = no light; Potency, µM (highest dose often 57.5 µM), most hits filed as activators; 48,000 tested, 0.24% active; AID 1508624; also: nearly all actives have a fitted effect of over 55% in size
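HEK293 luciferase promoter-reporter cells (2,500/well) plated 24 h, then compounds added at up to 57.5 uM final for 24 h at 37 °C. Firefly luminescence by Dual-Glo, normalized to vehicle (0%) and zero RLU (-100%).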
p53null 39C kill = kills p53 null cells at the nonpermissive temperature. H1299 p53-null (neo) cells, 39C, ATPlite viability, 24 h. Potency, µM (highest dose often 46.1 µM), most hits filed as cytotoxic. 55,000 tested, 0.97% active; also: nearly all actives have a fitted effect of over 50% in size
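ATP-luminescence viability readout (ATPlite, 20 min RT) after 24 hr compound treatment at 39C of H1299-neo or H1299-p53A138V cells; titration up to 46 uM; normalized to DMSO and 100 uM tamoxifen; Hill-fit AC50.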
HTT promoter inh = inhibitors of huntingtin promoter activity; 48,000 tested, 0.93% active; Potency, µM (titrated, usually from 57.5 µM), usual class: inhibitors; HEK293 HTT promoter firefly luciferase reporter, 24 h; also: nearly all actives have a fitted effect of over 50% in size
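Luminescence was read after Dual-Glo reagent and a 10 min room-temperature incubation. Values were normalized to vehicle (0% activity) and zero RLU (-100% activity). Reporter HEK293 cells had been exposed to compounds (up to 57.5 uM final) for 24 h.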
Of the large screens only hits and unclear results are named; the others gave an inactive call. Shown are actives, neighbours in structure and some others; about 1.9% of the full set was active somewhere. Calls follow the shape of the dose curve; as a rule, active = well fitted curve in the direction sought with a large enough effect; inconclusive = small, poorly fitted or top-dose-only effect, or another doubt; inactive = no such curve, though single readings can be large; an effect the other way counts as inactive or inconclusive.

O=C(CSc1nnc2[nH]c(=O)cc(-c3ccccc3)n12)Nc1ccccc1C(F)(F)F	p53null 32C kill inconclusive, HTT-AS promoter 11µM, p53null 39C kill inconclusive
CC(C)Oc1ccc(C(=O)Nc2nnc(SCC(=O)N3CCOCC3)s2)cc1	p53null 32C kill 0.56µM, p53null 39C kill 0.63µM (no result: HTT-AS promoter, HTT promoter inh)
Cc1cc(-c2ccc(C)c(S(=O)(=O)N3CCOc4ccc(Cl)cc43)c2)on1	HTT promoter inh 28µM
Cc1ccc(NC(=O)CSc2c3c(nc4ccccc24)CCCC3)cc1F	p53null 39C kill 22µM
O=C(O)c1ccc2c(c1)nc(Nc1cccc(Cl)c1)c1ccncc12	HTT promoter inh inconclusive (no result: p53null 32C kill, p53null 39C kill)
COc1ccc(C(=O)Nc2ccc(S(=O)(=O)N(Cc3ccccc3)c3ccccc3)cc2)cc1	HTT promoter inh 5µM
Cc1oc(-c2ccc(C(=O)Nc3ccc(F)cc3)cc2)nc1COc1ccccc1	HTT promoter inh inconclusive
O=c1cc(-c2ccccc2)n2c(SCc3ccc(Cl)cc3)nnc2[nH]1	none
CN(C)c1ccc(C2C=C(c3ccccc3)Nc3nnnn32)cc1 (stereo unspecified)	p53null 32C kill inconclusive, p53null 39C kill 7.94µM
O=C(C1CC1)N1CCc2cc(Br)cc(S(=O)(=O)Nc3ccc(F)c(F)c3)c21	p53null 32C kill 25µM, p53null 39C kill 13µM, HTT promoter inh inconclusive
Cc1ccnc(NS(=O)(=O)c2ccc(NC(=O)Nc3ccc(S(=O)(=O)Nc4nccc(C)n4)cc3)cc2)n1	none (no result: p53null 32C kill, p53null 39C kill)
NS(=O)(=O)c1cccc2c1C(=O)c1cccc(O)c1C2=O	HTT promoter inh inconclusive (no result: p53null 32C kill, p53null 39C kill)
Cc1oc(-c2ccccc2F)nc1CS(=O)(=O)CC(=O)N1CCN(c2ccc(Cl)cc2)CC1	p53null 39C kill inconclusive, HTT promoter inh 28µM
CCCCCOc1ccccc1/C(=C\SC)n1ccnc1	HTT promoter inh inconclusive (no result: p53null 32C kill, p53null 39C kill)
O=C(Nc1ccccc1F)c1ccc2c(Cl)c3c(nc2c1)CCC3	p53null 32C kill 1.26µM, p53null 39C kill 1.58µM, HTT promoter inh 12.6µM
Cn1nnnc1SCCCNCc1cccc(OCc2ccccc2Cl)c1	none
CCc1c(C)c2ccc(O)c(CN3CCN(c4ccc(OC)cc4)CC3)c2oc1=O	p53null 32C kill inconclusive, p53null 39C kill 10µM (no result: HTT-AS promoter, HTT promoter inh)
COCCNC(=O)Cn1nc(C)c2c(C)n(-c3ccc(C)cc3)nc2c1=O	none
CCc1ccc2nc(N3CCC(C(=O)O)CC3)sc2c1	p53null 32C kill 7.94µM, p53null 39C kill 5.01µM, HTT promoter inh 10µM
CCCN1CCN(CCCNC(=O)c2ccc3c(c2)sc2nc(-c4ccc(OCC)cc4)cn23)CC1	p53null 32C kill inconclusive, p53null 39C kill 25.1µM
O=C(CO)[C@@H](O)[C@H](O)[C@@H](O)CO	none (no result: p53null 32C kill, p53null 39C kill)
CCC(C(=O)NCCc1cc(OC)ccc1OC)n1nc(C)c2c(C)n(-c3ccccc3)nc2c1=O (stereo unspecified)	HTT promoter inh inconclusive
CCC(C)CCCCC(=O)N[C@@H](CCN)C(=O)NC(C(=O)N[C@H](CCN)C(=O)N[C@@H]1CCNC(=O)C([C@@H](C)O)NC(=O)[C@@H](CCN)NC(=O)[C@@H](CCN)NC(=O)[C@@H](CC(C)C)NC(=O)[C@H](Cc2ccccc2)NC(=O)[C@H](CCN)NC1=O)[C@@H](C)O (stereo partly specified)	none (no result: p53null 32C kill, p53null 39C kill)
CCc1ccc(NC(=O)CSc2nnc3[nH]c(=O)cc(-c4ccccc4)n23)cc1	p53null 32C kill 2.5µM, p53null 39C kill inconclusive
Cc1nc(-c2ccc(Cl)cc2)sc1CCNC(=O)Cc1ccc(F)cc1	p53null 32C kill inconclusive, HTT promoter inh 31.6µM
CO[C@@H]1[C@H](N(C)C(=O)c2ccccc2)C[C@H]2O[C@]1(C)n1c3ccccc3c3c4c(c5c6ccccc6n2c5c31)C(=O)NC4	none (no result: p53null 32C kill, p53null 39C kill)
CN1CCc2c(c3ccccc3n2Cc2ccc(C(=O)NO)cc2)C1	HTT promoter inh inconclusive (no result: p53null 32C kill, p53null 39C kill)
OCCN1CCN(c2ncnc3c2cnn3-c2cccc(Cl)c2)CC1	HTT-AS promoter inconclusive
CCC(=O)NCCc1nc2cc(NC(=O)c3cccc(Br)c3)ccc2n1C	p53null 32C kill 12.6µM, HTT-AS promoter inconclusive, p53null 39C kill 10µM
COc1ccc(OC)c(CCNC(=O)C(C)n2nc(C)c3c(C)n(-c4ccc(C)cc4)nc3c2=O)c1 (stereo unspecified)	HTT promoter inh 1.6µM
COc1cc(C2CC(=O)N(Cc3cccc(F)c3)c3ccccc3S2)cc(OC)c1OC (stereo unspecified)	HTT promoter inh 20µM
C[C@]12CCC(=O)C=C1[C@@H]1CC1[C@H]1[C@H]3[C@@H]4C[C@H]4[C@@]4(CCC(=O)O4)[C@@]3(C)CC[C@H]12 (stereo partly specified)	none (no result: p53null 32C kill, p53null 39C kill)
COc1ccc(N2C(=O)CS(=O)(=O)C23C(=O)N(Cc2cccc(F)c2)c2ccccc23)cc1OC (stereo unspecified)	none
CN(Cc1ccccc1)C(=O)c1cc2c(s1)-c1ccc(Cl)cc1SC2	p53null 39C kill 2µM
O=C(Nc1cccc(C(=O)N2CCCCC2)c1)c1nsc2ccccc12	p53null 32C kill inconclusive, HTT-AS promoter inconclusive, p53null 39C kill 10µM
Cc1nc2c(-c3ccccc3)c(C)[nH]n2c(=O)c1Cc1ccc(Br)cc1	HTT promoter inh 12.6µM (no result: p53null 32C kill, p53null 39C kill)

Bioassay records: PubChem BioAssay, National Center for Advancing Translational Sciences (NCATS)
